Bioassay records: PubChem, several laboratories
Sampled rows, rich in hits. Any-hit rate of the full collection: about 1.5%.
RN4220 kill = S. aureus RN4220 growth inhibition. OD600, 16 h. inhibition, % (no concentration beside the values). hit rate 0.33% among 330,000. AID 1259311; in the data active = inhibition above about 85%;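 note: plate controls were untreated cells for no effect and reference antibiotic for full effect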
SSB-PriA inh = inhibitors of Klebsiella pneumoniae PriA binding to SSB C-terminal tail | AlphaScreen SSBct-PriA binding, biotinylated peptide | inhibition, % at 33 µM | hit rate 0.6% among 430,000; in the data active = inhibition mostly above about 37%, no sharp cut-off; inactive = mostly below about 20%;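 note: plate controls were negative control peptide for no effect and reference peptide for full effect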
CCHF vOTU inh = blocks the CCHF virus ovarian tumor domain protease | CCHFV vOTU protease, Pep-AMC fluorescence | inhibition, % at 11.5 µM | hit rate 0.55% among 370,000; in the data active = inhibition above about 30%; note: 0% = vehicle wells with enzyme and 100% = no enzyme wells
Sa ugtP lethal = growth inhibition of S. aureus ugtP deletion strain; S. aureus RN4220 ugtP deletion, OD600 growth, 16 h; hit rate 0.54% among 330,000; growth inhibition, % (test concentration not listed); AID 1259309; in the data active = growth inhibition above about 68%;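 note: plate controls were untreated wells for no effect and antibiotic for full effect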
VHR inh abs = inhibitors of human VHR1 phosphatase (DUSP3) | recombinant VHR phosphatase, pNPP absorbance | inhibition, % at 13.3 µM | P51452 | AID 1654 | hit rate 0.52% among 290,000; in the data active = inhibition above about 50%
Target sequence (P51452 whole entry, looked up): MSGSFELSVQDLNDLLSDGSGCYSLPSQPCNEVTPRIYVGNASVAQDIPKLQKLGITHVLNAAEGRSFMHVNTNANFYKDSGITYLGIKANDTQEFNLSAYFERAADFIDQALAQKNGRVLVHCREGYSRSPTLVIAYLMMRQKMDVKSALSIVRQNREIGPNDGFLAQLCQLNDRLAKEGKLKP
Numbers without * were called inactive; x = not tested or not shown.

SMILES	RN4220 kill	SSB-PriA inh	CCHF vOTU inh	Sa ugtP lethal	VHR inh abs
COc1ccccc1-c1sc2ccccc2c1-c1ccc2c(c1)OCCO2	-9.7	-28.1	6.0	99.0*	x
COc1ccc(CC(N)=NO)cc1	x	-15.3	x	x	x
CCc1nnc(-c2ccc(NC(=O)COc3cccc(C)c3)cc2)o1	x	2.0	x	x	x
CN(CCCCCCN(C)Cc1ccccc1O)Cc1ccccc1O	3.9	-6.6	2.3	2.9	51.5*
CCN(CC)CCN1C(=O)C(=O)C(=C(O)c2ccc(C)cc2)C1c1cccnc1 (centres undefined)	x	-14.9	x	x	x
OCc1ccnc2c(O)cccc12	1.6	86.6*	12.3	4.0	13.6
Cc1cc(N=Nc2ccc(Cl)cc2)cc(CN2CCOCC2)c1O	-5.5	49.1*	1.9	16.6	18.6
Cc1cc(C)c(C(=O)CSc2cccc3cccnc23)cc1C	x	58.8*	x	x	x
COC(=O)c1ccc(NC(=O)CN2CC(=O)Oc3ccccc32)cc1	x	45.0*	x	x	x
O=C(Nc1ccccc1)c1ccccc1Oc1ccc(C(F)(F)F)cc1[N+](=O)[O-]	2.8	31.6	18.1	-5.2	7.3
O=S(=O)(c1ccc2c(c1)OCCCO2)N1CCSC1c1ccc(C(F)(F)F)cc1 (centres undefined)	x	-62.0	x	x	x
CCCN1CCCc2cc(CCNS(=O)(=O)c3ccc(F)cc3F)ccc21	x	78.5*	x	x	x
O=C(Nc1ccccn1)c1ccc(Br)s1	5.3	-17.4	1.2	18.0	55.0*
CCCCC(Sc1ccc2nnc(-c3ccccn3)n2n1)C(=O)O (centres undefined)	x	94.0*	x	x	x
COc1cccc(NC(=O)CCC2CCN(Cc3nccs3)CC2)c1	2.3	-4.4	7.5	4.4	52.2*
Cc1nnc(NN=Cc2cccs2)[nH]c1=O	2.7	-2.8	x	-1.1	x
COCC(=O)N1CCCc2ccc(NS(=O)(=O)CC34CCC(CC3=O)C4(C)C)cc21 (centres undefined)	x	36.0*	x	x	x
CCn1c(=NC(=O)c2ccnn2C)sc2cc3c(cc21)OCCO3	x	-4.0	x	x	x
O=C(CCN1CCc2ccccc2C1)Nc1ccc(Cl)c(Cl)c1	x	2.0	x	x	x
O=S(=O)(Nc1nc2c(F)cccc2s1)c1ccc(Cl)s1	x	-3.0	x	x	x
Cc1cc2oc(=O)cc(CN3CCOCC3)c2cc1Cl	3.1	-9.5	7.8	3.6	54.2*
Cc1cc(Br)ccc1OCCOCCN1CCCC1	-0.3	-0.4	-3.0	6.6	34.6
CCS(=O)(=O)c1ccc(C(=O)Nc2nc(-c3ccccc3)c(C(=O)c3ccccc3)s2)cc1	x	10.0	x	x	x
Cc1cc(C)c2nc(NC(=O)c3ccc([N+](=O)[O-])o3)sc2c1	7.5	-5.8	-7.5	99.3*	17.9
CC(C)C(=O)Nc1ccc(S(=O)(=O)N(Cc2ccccn2)Cc2ccco2)cc1	x	-6.0	x	x	x
SMILES	RN4220 kill	SSB-PriA inh	CCHF vOTU inh	Sa ugtP lethal	VHR inh abs
COc1ccc(-c2nnc(SCc3cc(C)cc(C)c3)o2)cc1	10.9	-10.2	-5.7	93.8*	3.5
CCSc1nnc(CSc2ncccn2)n1-c1ccc(Cl)cc1	x	-13.0	x	x	x
O=[N+]([O-])c1ccc(NN=Cc2c[nH]c3ccccc23)c(S(=O)(=O)Nc2ccc(Cl)cc2)c1	80.7	-27.2	x	99.2*	x
CCOC(=O)c1oc2c(c1C)C(=O)CCC2	2.7	-4.1	-1.0	-1.4	2.3
Oc1ccc(CN2CCN(Cc3ccccc3)CC2)c2cccnc12	6.5	103.3*	4.8	1.9	x
COc1ccc(C(C(=O)NCC2CCCO2)N(C(=O)CNC(=O)c2ccco2)c2cc(C)ccc2C)cc1OC (centres undefined)	1.8	-0.8	-3.2	5.8	52.9*
Cc1ccc(OCCCCn2cnc3ccccc32)c(C)c1	3.5	-8.3	8.3	-4.7	55.3*
COc1cccc(NC(=O)c2cccnc2)c1	1.5	-4.5	17.1	3.9	15.3
COc1ccc(C(=O)c2c(C)oc3ccc(O)cc23)c(OC)c1	5.3	11.3	1.7	-1.6	58.2*
c1ccc(CCNc2nc(-c3ccccn3)cs2)cc1	1.4	19.8	1.6	8.1	9.5
CNS(=O)(=O)c1cccc(C(=O)Nc2cccnc2)c1	0.5	-8.4	20.4	2.1	56.4*
C=CCSC1=N/C(=C\c2cccnc2)C(=O)N1c1ccc(OC)cc1	-2.4	-4.2	7.0	-11.6	11.9
COc1cc(C(C)=O)ccc1OCC(O)CN(CCO)Cc1ccccc1 (centres undefined)	4.3	-1.6	2.1	1.9	21.7
Cc1nc(-c2cccnc2)sc1CCNS(=O)(=O)c1ccc(Br)cc1	x	-8.0	x	x	x
Oc1ccc(-c2csc(Nc3ncccn3)n2)c(O)c1	8.1	-9.0	-4.2	-3.6	14.7
COc1ccccc1-c1nc(SCC(=O)Nc2ccccc2F)n[nH]1	3.1	-9.9	13.8	0.1	18.8
CC/C(=C/c1ccccc1)c1cccc2[nH]c3c(OC)cccc3c12	x	-5.0	8.6	x	32.1
CCCCOCC1CN(CCCC)S(=O)(=O)c2c(F)cccc2O1 (centres undefined)	x	x	15.0	x	x
COC(=O)c1cc(NS(=O)(=O)c2ccc(N3CCCCC3)c([N+](=O)[O-])c2)cc(C(=O)OC)c1	6.8	28.5	9.2	0.6	-4.6
COc1ccccc1NC(CC(=O)c1ccccc1)C(=O)OCC(=O)c1ccc(C)cc1 (centres undefined)	6.2	-9.6	-16.2	83.6*	9.1
